Measured values as given in ChEMBL document CHEMBL4513216, “Probing the Open Global Health Chemical Diversity Library for Multistage-Active Starting Points for Next-Generation Antimalarials” (ACS Infect Dis, 2020).
In all, about 69,000 compounds went through this assay and about 8,600 (12%) showed an effect of 50% or more. The sample holds strong results, similar compounds and a random draw of the others, so the mix is not that of the screen.

test system: Plasmodium berghei; assay: Screen against P. berghei liver stage (PbLuc), transformed with Luciferase, at 10uM; format: functional, HepG2; details: tested at 10 uM

Row | Structure (SMILES) | INHIBITION
1 | CN1CCC2(CCN(S(=O)(=O)c3ccc(-c4cnco4)s3)CC2)C1 | 28.4%
2 | COc1ccc(CNc2ncc(-c3cc(C)no3)c(C(C)C)n2)cc1 | -5.71%
3 | CCOCCC(=O)Nc1ccnn1-c1ccc(Cl)cc1 | 12.9%
4 | Cn1ccnc1CN1CCOC(C)(C(=O)N2CCOCC2)C1 (centres undefined) | 35.2%
5 | O=C(CN1CCC(c2ccccc2)C1)NC(=O)NCC(F)(F)F (centres undefined) | 36.65%
6 | CNS(=O)(=O)c1cccc(C(C)NCc2ccccc2OC)c1 (centres undefined) | -9.93%
7 | O=C(NCCOc1ncc(Cl)cc1Cl)c1ccncc1 | 39.5%
8 | CN(C)C(=O)c1ccc(C2CCCNC2)nc1 (centres undefined) | 12.3%
9 | Fc1ccc(-c2cnc(C3CCCN3)cn2)cc1 (centres undefined) | 27%
10 | CCOCC1CN(CC2CC2)Cc2nn(CC3CC3)cc21 (centres undefined) | 29%
11 | CN(C)Cc1cc(C2CCCN(S(=O)(=O)c3cccc(Cl)c3)C2)nn1C (centres undefined) | -14.2%
12 | COCc1csc(NC(=O)N2CCC(Cc3cnn(C)c3)C2)n1 (centres undefined) | -27.8%
13 | COCCNC(=O)NC1(c2ccccc2F)CC1 | 20%
14 | CCC(=O)N1CCC2(CC1)CN(CCO)Cc1ccccc12 | -16.2%
15 | CN(C)CCNC(=O)[C@H]1C[C@H]2CN(C(=O)NC3CCCC3)C[C@@H]1O2 | 6.83%
16 | CCC(=O)N1CCN(C(=O)Nc2cccc(F)c2)[C@H]2CS(=O)(=O)C[C@H]21 | 61.9%
17 | CN1CC(=O)N(c2cnn(C)c2)CC12CCN(Cc1cccnc1)C2 (centres undefined) | 39.8%
18 | Cc1nn(C2CCCC2)c2c1C(c1ccc3c(c1)OCO3)SCC(=O)N2 (centres undefined) | 61.6%
19 | CCN1CCC(NC(=O)N(C)Cc2csc3ccccc23)CC1 | 27.6%
20 | O=C1N(CCO)CCCC12CCN(Cc1nnc(C3CC3)o1)C2 (centres undefined) | 61.1%
21 | COC(=O)c1cc(C(=O)N2CCC(OC)CC2)n(-c2ccccc2)n1 | -12.33%
22 | COc1cccc(CC2CCCN2CCCC#N)c1 (centres undefined) | 34.1%
23 | O=C(CC1CCc2ccccc21)NCCSc1ccccn1 (centres undefined) | -8.25%

Row | Structure (SMILES) | INHIBITION
24 | CCOc1ccc(CNC(C)c2cccc(S(=O)(=O)NC)c2)cc1 (centres undefined) | 46.6%
25 | Cc1ccc(-c2nnc(CN3CCn4c(nnc4C4CC4)C3)o2)cc1 | 52.3%
26 | Cc1oncc1C(=O)N1CCC2(CC1)CN(S(C)(=O)=O)c1ccccc12 | -13.4%
27 | Cc1nnc(C(C)Nc2cccc(COCCOC(C)C)c2)o1 (centres undefined) | 21.5%
28 | CC(C)NC(=O)[C@@]12CCO[C@@H]1CCN(Cc1ccc3c(c1)OCO3)C2 | 33.5%
29 | O=C(O)Cn1ccc(=O)c2cc(F)ccc21 | 25.3%
30 | Cc1ccc(C(=O)N2CCC(Oc3c(C)cccc3C)CC2)c(=O)[nH]1 | -1.25%
31 | O=C(CC1CCC2(CC1)CCN(Cc1cccnc1)CC2)N1CC=CC1 | -4.32%
32 | CC1=N[C@@]2(CC[C@@H]3CN(C(=O)NCc4cccc(F)c4)C[C@@H]32)C(=O)N1 | 75.4%
33 | Cc1ccnn1CC(=O)N(C)Cc1ccc(-n2cccn2)cc1 | 21.8%
34 | Cc1ccccc1C1(C(=O)NCCN(C(C)C)C(C)C)CCOCC1 | -52.66%
35 | O=C(NCc1ccccn1)[C@H]1COC[C@H]2CN(c3ncccn3)C[C@H]21 | 41%
36 | c1ccc(-c2nnn3c2COC(CNCC2CCOCC2)C3)cc1 (centres undefined) | 44.9%
37 | CC(=O)N1CCN(c2cc(CCN)nc(C3CC3)n2)CC1 | 3.91%
38 | Cc1cc(-c2cnn(CCNC(=O)C3CC3)c2C2CC2)on1 | 59.7%
39 | CSCCc1c(-c2ccccc2)ncn1[C@H]1C[C@@H](C(=O)O)N(C)C1 | 19.5%
40 | Cc1cc(C2CCCN(CC(=O)N3CCCc4ccccc43)C2)n[nH]1 (centres undefined) | 19.9%
41 | Cc1nc(C)n(CC2CCCN(CCC(=O)NC3CCCC3)C2)n1 (centres undefined) | -8.11%
42 | CNc1nc2c(s1)C(=O)CN(C(=O)NCc1ccccc1)C2 | 42.9%
43 | CCN(C)c1ccc(CNC(=O)c2cc(C(N)=O)cs2)cc1F | -59.2%
44 | CC(C)(C)c1ccc(OCC(N)=O)c(CN2C[C@H]3CC(O)C[C@H]3C2)c1 (some centres undefined) | 25.8%
45 | CCc1nnc2n1CCN(Cc1cccc3c1OCCO3)C2 | 50.35%
46 | CCCNC(=O)CN1CCOC(CC)C1 (centres undefined) | 61.3%

Row | Structure (SMILES) | INHIBITION
47 | Cc1nc(CCNC(=O)NC2CCCN(c3ncccn3)C2)cs1 (centres undefined) | 8.03%
48 | Cc1nc(C)n(CC2CCCN2CCOc2ccccc2C#N)n1 (centres undefined) | 17.4%
49 | Cc1ccc2c(c1)CN(C(=O)c1cccnc1)C(CN(C)C)CO2 (centres undefined) | 46%
50 | O=C(C1=CC2(CCN(CCO)CC2)c2ccccc21)N1CCCC1 | 13.6%
51 | c1cc(CNc2ncc(-c3cnccn3)c(C3CC3)n2)ccn1 | 75.9%
52 | CCn1cc(Br)c(C(=O)NCc2ccccc2)n1 | 17%
53 | CC(C)CNC(=O)c1ccc2nnc(C3CCN(S(C)(=O)=O)C3)n2c1 (centres undefined) | 40.9%
54 | Cc1nncn1CCNC(=O)C(C)(C)c1cccc(Cl)c1 | 24.3%
55 | O=S(=O)(c1cccs1)N1CC[C@H](O)[C@@H]1Cc1ccncc1 | 28.4%
56 | CN1CCCCC1(C)C(=O)N1CCC(c2ccccn2)CC1 (centres undefined) | 19.825%
57 | COC1CCN(c2ccc(F)cc2CN(C)C(C)C(N)=O)CC1 (centres undefined) | 7.3%
58 | CCc1ccc(-c2c(C)c(-c3cnn(C)c3)nc(N)c2C#N)o1 | -7.7%
59 | Cc1nc(CN2CCCN(C(=O)c3c(C)oc(C)c3C)CC2)cs1 | -4.16%
60 | COc1ccc(NC2CCc3c2[nH]c(=O)n(C2CCCCC2)c3=O)cc1 (centres undefined) | 78.4%
61 | CC(C)c1nn(C)cc1CNCc1ccnc(N(C)C)c1 | 23.7%
62 | CC(=O)N[C@H]1CCO[C@@H](c2cccc(NC(=O)Cc3ccccc3)c2)C1 | 13.205%
63 | Cc1nc(CCNC(=O)C2CC(=O)N(C(C)C)C2)sc1C (centres undefined) | 22.3%
64 | C[C@@H]1CN(Cc2ccncc2)C[C@@]1(O)C1CC1 | 3.19%
65 | c1ccc(OC2CCCC2)c(CNC2CCc3ncnn3C2)c1 (centres undefined) | 62.8%
66 | CN(C)S(=O)(=O)N1CCC2(COCc3cnc(NCC4CC4)nc32)C1 (centres undefined) | 62.8%
67 | CCCN(Cc1nc(-c2ccoc2)oc1C)CC1CCCO1 (centres undefined) | -13.1%
68 | CN(CC(=O)N1CCN(CC(C)(C)O)CC1)c1ccc(Cl)cn1 | 25%
69 | CN1CCn2c(-c3cccc(F)c3)cnc2C12CCN(CC1CC1)CC2 | 8.85%

Row | Structure (SMILES) | INHIBITION
70 | COC(=O)c1ccc(N(C)C2CCC2)nn1 | 50.1%
71 | c1cncc(COCc2n[nH]c3c2CN(Cc2ccco2)C3)c1 | 61.9%
72 | COCc1nc(CNC2CCCC(C)(C)C2)no1 (centres undefined) | 25.1%
73 | CCN(C)c1ncnc2c1CCN(C(=O)c1cnccn1)CC2 | -66%
74 | Cc1ccc(CN2CCN(C(=O)c3ccc(Br)o3)CC2)cc1 | 92.8%
75 | CC(=O)Nc1nc(CN2CCCC2c2cnn(C)c2)cs1 (centres undefined) | 34.9%
76 | CC(=O)NCCc1ccc(S(=O)(=O)Nc2ccc(C)c(F)c2)s1 | 32.3%
77 | Cn1cnnc1CC1CCN(Cc2nn(C)c3cccc(Cl)c23)CC1 | 75.4%
78 | CN(CC1(CO)CC1)C(=O)C1CCC(=O)N(Cc2ccc(Cl)cc2)C1 (centres undefined) | 70.4%
79 | CCC(Nc1nc(C)nc2onc(C)c12)c1cccs1 (centres undefined) | 79.9%
80 | Cc1ccc(S(=O)(=O)NC(=O)CCC(F)(F)F)cc1N(C)C | 13.139%
81 | c1cc(-c2nnn3c2COC(CNCC2CCOCC2)C3)ccn1 (centres undefined) | 28.2%
82 | O=C(c1ccc[nH]1)N1CCN(Cc2ccncc2)c2ncccc2C1 | 23.3%
83 | COc1ccccc1OCCNCc1c(C(C)C)nn(C)c1N(C)C | 31.3%
84 | CC(=O)N1CCN(c2ncnc3cc4c(cc23)OCCO4)CC1 | 36.6%
85 | CC(C)Cc1ncc2c(n1)CN(c1nc3ccccc3cc1CO)C2 | 33.9%
86 | CNC(=O)C1CCN(CC(=O)Nc2cc(C(C)C)no2)CC1 | 53%
87 | COc1ccc(CNC(=O)Cc2csc(C(C)=O)c2)cc1 | 33%
88 | Cc1cccc(OC2CCN(c3ccc(C#N)cn3)CC2)n1 | 51.1%
89 | O=C(c1ccsc1)N1CCN(CC(O)c2cccc(F)c2)CC1 (centres undefined) | 40.6%
90 | Cc1noc(C)c1CN1CCn2cc(CN3CCCC3)nc2C1 | -15.2%
91 | CC1CCc2n[nH]c(C(=O)N3CCc4c(nc(N(C)C)[nH]c4=O)C3)c2C1 (centres undefined) | 16.3%
92 | Cc1nc(C)n(CC2CN(CCOc3cccc(F)c3)CCO2)n1 (centres undefined) | -21.7%

Row | Structure (SMILES) | INHIBITION
93 | CNC(=O)c1ccc(C(=O)N2CCCCC2Cn2cc(C)cn2)cn1 (centres undefined) | 24.6%
94 | c1cnc(N2CCOCC3(CCCN(CC4CC4)C3)C2)cn1 (centres undefined) | 26.8%
95 | COc1cc(-c2nc3c([nH]2)CCCNC3=O)ccc1OC(C)C | -125%
96 | Fc1cccc(CNc2cncc(-n3cccn3)n2)c1 | 50.1%
97 | O=C(NCc1cccnc1)C1=NN(c2ccccc2)C(=O)CN1 | -19.2%
98 | C1CCC(c2nnc3sc(C4CCOC4)nn23)C1 (centres undefined) | 16.7%
99 | Cc1cnc(CN(Cc2cccc(O)c2)CC2CC2)cn1 | 65.9%
100 | O=C(c1nc(Cc2c[nH]c3ccccc23)no1)N1CCCCC1 | 55.4%
101 | CN1CCN(C2CCN(CC(O)c3ccccc3)CC2)C1=O (centres undefined) | 16.715%
102 | COCCCOc1ccc(C(=O)N(C)CCC(C)C)cn1 | 39.7%
103 | OC1(CNc2cccc(F)c2)CCNCC1 | 28.5%
104 | COC(=O)C1C=CCN1C(=O)c1cc(COc2ccccc2)[nH]n1 (centres undefined) | 9.41%
105 | CCS(=O)(=O)NC[C@]12COC[C@H]1CN(CCc1ccccc1)C2 | -58.7%
106 | CCN(Cc1cccnc1)CC1CCCO1 (centres undefined) | -0.113%
107 | Cc1nn(CCO)c(C)c1CNC1CCOc2ccccc21 (centres undefined) | 13%
108 | O=C(O)CC1COCCN1C(=O)C1(c2ccc(Cl)cc2)CCC1 (centres undefined) | 1.74%
109 | CNC(=O)CCc1cc(C)nc(C2CCN(c3ccccc3)CC2)c1 | 20.24%
110 | COCCn1cncc1CN1CCCC(C(=O)Cc2ccccc2)C1 (centres undefined) | 20.5%
111 | Cc1cnn(CCNCc2ccccc2OCc2ccccn2)c1 | -15.5%
112 | COc1coc(CN2CCCC(CCc3ccccc3C)C2)cc1=O (centres undefined) | 46.4%
113 | O=C(N1CCCC1)N1CCOCC2(C1)CN(c1ccccc1)C(=O)CO2 (centres undefined) | -1.36%
114 | O=C(c1cnccn1)N1CCN(Cc2cccnc2)c2ncccc2C1 | 11.5%
